The source of these data is the supplement of paper PMC6555819.

The assay deals with VDR:RXRa (NR concentration 270 nM, RXRa partner concentration 90 nM). Briefly: PBM binding z-score (relative to random genomic background probes); higher = stronger binding; sequences stand for … in GC…GCGATTGACAGCGTAGAATGAAGG
How it is done: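 Protein-binding microarray (Agilent 4x180K custom design, double-stranded 60-nt probes: 5' GC cap, 34-nt variable region, 24-nt constant primer region; full probe sequence given). Purified or IVT nuclear receptor:RXRα heterodimers (3:1 NR:RXRα, mostly 270:90 nM) or homodimers were incubated for 1 h in PBS with 2% milk and no ligand, then detected with Alexa488 antibodies. Fluorescence from o1-orientation probes (~5 replicates averaged) was converted to z-scores against 500 random hg19 background probes. Variable regions are seed direct-repeat (DR0–DR5) sites, all their single-nucleotide variants and half-site ablations.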
ACGAGCAGGCCAAGTTTGGGTCACTCAAACAAAG: the PBM binding z-score came to 0.614.
In turn, ACTATTAGTTGCGACGAGGGCAACCGATAGGTTG showed a PBM binding z-score of 0.0281.
For TGATATAGGTAAATGCTAGGTGAAAGTCCGATCT, the PBM binding z-score stood at 0.142.
In the case of ATCGAAAGGTTGAAGGTGAGTATACCCACCCGAA it was 0.806.
Under CTTACTGGGCCAAAAAGGTCATTGATGCCGATAA stands 4.92; under GGAACGAGGGCAAACTTGATAGCATCTGTCGACG, 1.42.
For GCTGCTAGGTCAACTGATGGTTAGCTAAAGCTCG, the PBM binding z-score was found to be 1.39.
GCAGACCGGTGAAACGCAGGTAACTCAGGGTGGC came in with a PBM binding z-score of -0.857.
The sequence TTACCAAGGTGAGCTGAGGTCTTTGATCCAACTC returned a PBM binding z-score of 0.497.
Under CTCGAAAGGTCGTGCTCAGGTGTGTATACCAAAC stands 3.31; under CAAACTACGTCAAGGTCAAAGTCGGTTTGTGCCA, 4.45.
In turn, AGCCAAAGTTCATCTAGGTAACGTAAGATATGCT yielded a PBM binding z-score of 4.48.
Turning to CCTACTGGGCCACGAAAGGTCATTGACTCAGTGA, the PBM binding z-score is 4.12.
For CCGTGTAGGTTATGGGGCATTCAGGCAACGGTGA, the PBM binding z-score turned out to be 0.11.
Under CTCGAAACGTCGGTTGAGGTGAGTATACGGATAA stands -0.213; under GCTAGCAGGCCATTTGGGTCACGCAATGACGGGC, 1.61.
TGAAGGAGGTTATAAGATCAGGGAACGTTGCAAA displayed a PBM binding z-score of 0.323.
In turn, TCGATTAGTTGATTAGGGCAACCGAAACAGCGGA came in with a PBM binding z-score of 0.219.
For CCGACTGTGGCAGAAAGGTTACCATACCATCCGG, the PBM binding z-score amounted to 0.378.
ATATGTAGGTTACATTCGGGTCATTCAGGCTATG yielded a PBM binding z-score of 4.24.
GCTGCTAGGTCAGGTTGGACAGCTAACGGGTACG gave a PBM binding z-score of 0.304.
As to ACCCGGAGGACAAAGGTCAGAGCTACGCCAGTGA, the PBM binding z-score stood at 3.2.
The sequence TATACAGGGCCAAAGGCCAGAGTACGAATGTCGA returned a PBM binding z-score of 0.13.
In turn, ATCTCTAGGGAAAGTTCAGTGAAAGATCGATAGA showed a PBM binding z-score of 1.12.
Sequence TCGAGTAAGTTAGGGGCATTCAGAATGGCGTCGA gave a PBM binding z-score of 0.425.
The sequence ATCTCTAGGTTAGACTCAGTTCAGTGAAGAACGC yielded a PBM binding z-score of 1.7.
The sequence ATTTGTAGGTTAAGGGTCATTCAGGTTGGTTCGC showed a PBM binding z-score of 6.08.
As for CAAACTAGGTCACAGAGCTCAAAGTCCGTGCGTA, the PBM binding z-score was found to be 3.09.
In the case of ATATGTAGGTTAAGGGCCATTCAGGTTGGTTCGC, the PBM binding z-score amounted to 1.01.
As to CTCGAAAGGTCGTGCTCAGGTGAGTATCCCAAAC, the PBM binding z-score is 3.03.
Sequence ATCTCTAGGTAAGATTCAGTTCAGTGAAGAACGC registered a PBM binding z-score of 0.961.
As to CCAGACAGGTGAAAGGTAACTTAGTCTGGTACGC, the PBM binding z-score turned out to be 0.744.
As for CGTCCAAGGTCAAAGGTAAGTGAAGAGATGACGG, the PBM binding z-score was 4.55.
TCTTGTAGATCAGCAGGTTAAGACAGCTGGCCAA: the PBM binding z-score is 0.176.
Sequence ACTCGTTGGTCAGCTGAGGTCACACACAATTCGG came in with a PBM binding z-score of 4.61.
In turn, ACTCAAAGTTCATCTAGGTAACGTAAGATATGCT gave a PBM binding z-score of 4.98.
The sequence ACTATTAATTGACTTAGGGCAACCGATACGACGC yielded a PBM binding z-score of 0.425.
With GCTGCTAGGTCAGGTTGGTTAGCTAACGGGTACG, the PBM binding z-score was 0.262.
Turning to CGTCCAAGGTCAGCAGGTCAGTCAAAGCGACGTG, the PBM binding z-score stood at 4.02.
GCTTGGAGGACAAGGTCAGAGCTTTGTCCGTAGA had a PBM binding z-score of 1.41.
